Measurements as given in PubChem BioAssay AID540276 (National Center for Advancing Translational Sciences (NCATS), 2011).
Among all 300,000 compounds or so, about 5,400 (1.8%) were called active. Roughly 28% stayed inconclusive and do not appear here. The call rests on the fitted dose curve; tested in HEK293 cells. Shown is part of a subset that was picked to be rich in actives. A call without a number means that no potency is given here.

Assay: qHTS for inhibitors of binding or entry into cells for Marburg Virus
Conditions: Marburg virus pseudotyped entry inhibition, cell reporter; series mostly up to 37.8 µM
Potency means the concentration at half of the fitted maximal effect.

With `Cc1cccc(C(CC(=O)NCC2(c3ccccc3)CCCC2)c2ccccc2)c1O` (centres undefined) as the molecule, how does the Potency read?
The Potency was 10 µM (active).

For `O=C(/C=C/c1ccc(F)cc1)NCCNC(=O)/C=C/c1ccc(F)cc1`, which Potency is on record?
The Potency was “inactive”.

For `COc1cccc2sc(N(CCCN(C)C)C(=O)C(c3ccccc3)c3ccccc3)nc12`, which Potency is on record?
Its Potency is 10 µM (active).

For `S=C(c1ccccc1)N1CCCC1`, which Potency is on record?
The Potency was “inactive”.

With `COc1cccc(-c2nnc(NC(=O)c3ccc(S(=O)(=O)N(CC(C)C)CC(C)C)cc3)o2)c1` as the molecule, how does the Potency read?
The Potency was 1.26 µM (active).

For `COc1ccc(NC(=O)CN2C(=O)C(c3ccccc3)=NC23CCCCCC3)cc1OC`, which Potency is on record?
The Potency was “inactive”.

With `COc1cccc2sc(NNC(=O)c3nc4ccccc4s3)nc12` as the molecule, how does the Potency read?
The Potency was “inactive”.

With `COc1ccccc1NC(=O)CCC(=O)N1CC(C)Oc2ccc(C)cc21` (centres undefined) as the molecule, how does the Potency read?
The Potency was “inactive”.

Which Potency does the source give for `Nc1cc(=O)n(Cc2ccccc2)c(=O)n1Cc1ccccc1` here?
Its Potency is “inactive”.

Which Potency does the source give for `CC(C)Cn1cnc2c1c(=O)n(CC(=O)NN)c(=O)n2Cc1ccccc1` here?
Its Potency is “inactive”.

Which Potency does the source give for `COc1ccc(CCNC(=O)c2c(C)nn(-c3ccccc3)c2Cl)cc1` here?
Its Potency is “inactive”.

For `O=C(c1ccccc1F)N1CCC(c2nc3c(nnn3Cc3cccc(F)c3)c(=O)[nH]2)CC1`, which Potency is on record?
Its Potency is “inactive”.

With `O=C1CC(c2ccccc2)C(=O)N2C(=O)CC(c3ccccc3)C(=O)N12` (centres undefined) as the molecule, how does the Potency read?
Its Potency is “inactive”.

Which Potency does the source give for `CN(C)c1ccc(CNC23CN4CN(CN(C4)C2)C3)cc1` here?
Its Potency is “inactive”.

With `CS(=O)(=O)Nc1ccc(C2=NN(S(C)(=O)=O)C(c3cccs3)C2)cc1` (centres undefined) as the molecule, how does the Potency read?
Its Potency is “inactive”.

Which Potency does the source give for `NC(CSC1(c2ccccc2)c2ccccc2-c2ccccc21)C(=O)O` (centres undefined) here?
Its Potency is “inactive”.

With `CCC(=O)N(Cc1ccccc1)c1ccccn1` as the molecule, how does the Potency read?
The Potency was “inactive”.

Which Potency does the source give for `Cc1ccc(C)c(NC(=O)C(c2ccccc2)N2CCN(CC(=O)NC3CC3)CC2)c1` (centres undefined) here?
The Potency was “inactive”.

With `S=c1[nH]nc(-c2cccnc2)n1/N=C/C(Cl)=C\c1ccccc1` as the molecule, how does the Potency read?
The Potency was “inactive”.

With `Clc1ccc(Nc2ncnc3c2nnn3Cc2ccccc2)cc1` as the molecule, how does the Potency read?
The Potency was “inactive”.

With `CC(C)c1ccc(Cn2c(COc3ccccc3)nc3ccccc32)cc1` as the molecule, how does the Potency read?
The Potency was “inactive”.

For `N#CC1=C(SCc2ccc(C#N)cc2)N=C(N)C(c2nc(-c3ccccc3)cs2)C12CCCCC2` (centres undefined), which Potency is on record?
The Potency was 7.08 µM (active).

For `CC(C)(C)CC(C)(C)NCC(O)COCCOc1ccc(Br)cc1` (centres undefined), which Potency is on record?
The Potency was 4.61 µM (active).

For `N#CC1=C(SCc2ccccc2)NC(=O)C(C#N)C12CCCC2` (centres undefined), which Potency is on record?
The Potency was “inactive”.

With `CCOc1ccc(S(=O)(=O)N2CCN(C(=O)c3oc4ccccc4c3C)CC2)cc1` as the molecule, how does the Potency read?
The Potency was “inactive”.

With `Cc1ccc(NNC(=O)c2c(F)cccc2Cl)cc1Cl` as the molecule, how does the Potency read?
The Potency was “inactive”.

With `CCOC(=O)c1ccc(NC(=O)CS(=O)(=O)c2cn(CC)c3ccccc23)cc1` as the molecule, how does the Potency read?
The Potency was 8.2 µM (active).

With `O=C1NC(Nc2nc3ccccc3s2)(C(F)(F)F)C(=O)N1C1CCCCC1` (centres undefined) as the molecule, how does the Potency read?
The Potency was 6.51 µM (active).

With `CCOC(=O)CCP(=O)(O)C(O)(c1ccccc1)c1ccccc1` as the molecule, how does the Potency read?
The Potency was “inactive”.

For `O=C(Cn1ccc2cc(S(=O)(=O)N3CCCC3)ccc21)NCc1ccccc1`, which Potency is on record?
Its Potency is “inactive”.

For `CCOc1ccc(NC(=O)CSc2c3c(nc4ccccc24)CCCC3)cc1`, which Potency is on record?
The Potency was “inactive”.

For `S=c1[nH]nc(-c2ccco2)n1/N=C/c1ccccc1`, which Potency is on record?
The Potency was “inactive”.

Which Potency does the source give for `Cc1cc(NC[C@@H]2CCCO2)n2c(nc3ccccc32)c1C#N` here?
Its Potency is “inactive”.

Which Potency does the source give for `O=C(Cn1cnc2ccccc2c1=O)NNC(=O)c1ccccc1F` here?
Its Potency is “inactive”.

Which Potency does the source give for `COC(=O)c1ccc(CSc2nc3ccccc3c(=O)n2-c2cccc(OC)c2)o1` here?
The Potency was “inactive”.

Which Potency does the source give for `O=C(CSc1nc2ccccc2c(=O)n1CCCO)N1CCc2ccccc21` here?
The Potency was “inactive”.

For `Cc1ccc(-c2cn3cc(C)ccc3n2)cc1`, which Potency is on record?
The Potency was 0.316 µM (active).

With `O=C(CN1CCN(C(=O)C2CCCO2)CC1)Nc1c(Cl)cccc1Cl` (centres undefined) as the molecule, how does the Potency read?
The Potency was “inactive”.

With `Cc1ccc(-c2csc(NC(=O)C3=COCCO3)n2)cc1C` as the molecule, how does the Potency read?
Its Potency is “inactive”.

With `CC(=O)c1cccc(-c2ccc(CN3C(CC(C)C)C(=O)N(Cc4cn(CC5CCCCC5)nn4)CCS3(=O)=O)cc2)c1` (centres undefined) as the molecule, how does the Potency read?
The Potency was “inactive”.

For `O=C(CCNS(=O)(=O)c1ccccc1)NCCCc1ccccc1`, which Potency is on record?
The Potency was “inactive”.

For `CC(C)(C)C(=O)Cn1c(NCCO)nc2ccccc21`, which Potency is on record?
Its Potency is “inactive”.

For `CCNC(=O)N1c2ccccc2Sc2ccccc21`, which Potency is on record?
Its Potency is “inactive”.

For `CC1CCCCC12NC(=O)N(CC(=O)OCc1c(F)cccc1Cl)C2=O` (centres undefined), which Potency is on record?
The Potency was “inactive”.

For `O=C(COc1ccc(Br)cc1F)NCC1(N2CCCCC2)CCCCC1`, which Potency is on record?
Its Potency is 10 µM (active).

Which Potency does the source give for `CC(OC(=O)c1ccc(-n2cnnn2)cc1)C(=O)NCc1ccccc1` (centres undefined) here?
Its Potency is “inactive”.

Which Potency does the source give for `Cc1cc(F)ccc1NC(=S)NCCc1ccccc1` here?
Its Potency is “inactive”.

For `CCOC(=O)c1cc(S(=O)(=O)NCCc2ccc(OC)c(OC)c2)cn1C`, which Potency is on record?
Its Potency is “inactive”.

Which Potency does the source give for `Cc1cccc(N2C(=O)C[C@@H](N3CCN(Cc4ccc(Cl)cc4)CC3)C2=O)c1` here?
The Potency was “inactive”.

Which Potency does the source give for `COc1cccc(NC(=O)CN(C)S(=O)(=O)c2ccc(C)cc2)c1` here?
Its Potency is “inactive”.

With `COc1ccc(C(=O)NC2CC2)cc1OC1CCN(Cc2cnn(C)c2)CC1` as the molecule, how does the Potency read?
Its Potency is “inactive”.

Which Potency does the source give for `CCOc1ccc(CCNC(=O)CSc2cc(=O)n(C)c3ccc(Cl)cc23)cc1OCC` here?
Its Potency is “inactive”.

Which Potency does the source give for `O=C(CCCCCNC(=O)c1ccccc1)N/N=C/c1ccccc1` here?
The Potency was “inactive”.

Which Potency does the source give for `CCOc1ccc(NC(=O)C(C)N2C(=O)c3ccccc3C2=O)cc1` (centres undefined) here?
The Potency was “inactive”.

Which Potency does the source give for `O=C(O)c1ccc2c(=O)n3c(nc2c1)/C(=C/c1ccc(OC(F)F)cc1OC(F)F)CC3` here?
Its Potency is “inactive”.

For `O=C(CSC(=S)N1CCOCC1)c1ccccc1`, which Potency is on record?
The Potency was 7.31 µM (active).

For `CCCN(C(=O)CSc1nnc(N)s1)c1c(N)n(Cc2ccccc2)c(=O)[nH]c1=O`, which Potency is on record?
The Potency was “inactive”.

Which Potency does the source give for `OC1CCCN(c2ncnc3c2nnn3Cc2c(F)cccc2Cl)C1` (centres undefined) here?
The Potency was 10 µM (active).

With `CNC(=O)C1CC(=O)N(c2ccc(OCC(=O)Nc3ccccc3C)cc2)C1` (centres undefined) as the molecule, how does the Potency read?
The Potency was “inactive”.
